# From article PMC11062922 (Nature Chemical Biology, 2023)
# Like-named read-outs stand apart in the source and are kept apart here.
# What was measured:
# Parameters in all cases: species or system human, MV4-11 + K-562 + COLO205 + SK-N-BE2 + OVCAR-8
# EGFR = settings: read-out: apparent Kd, n = 1
# EPHA1 = settings: read-out: apparent Kd; compound concentrations: 100 nM and 1000 nM (sheet 'Samples'), CATDS: 8.4373240562764601E-2; n = 1
# EPHB4 = settings: read-out: apparent Kd; compound concentrations: 100 nM and 1000 nM (sheet 'Samples'), CATDS: 9.3319537671251104E-2; n = 1
# GAK = settings: read-out: apparent Kd, n = 1
# MAPKAPK2 = settings: read-out: apparent Kd, n = 1
# PIK3CA = settings: read-out: apparent Kd; compound concentrations: 100 nM and 1000 nM (sheet 'Samples'), CATDS: 0.12114887477335; n = 1
# PIK3CD = settings: read-out: apparent Kd, n = 1
# PIK3CG = settings: read-out: apparent Kd, compound concentrations: 100 nM and 1000 nM (sheet 'Samples'), n = 1
# RIPK2 = settings: read-out: apparent Kd, n = 1
# RIPK3 = settings: read-out: apparent Kd; compound concentrations: 100 nM and 1000 nM (sheet 'Samples'), CATDS: 8.3491494498952795E-2; n = 1
# ERBB3 = settings: read-out: apparent Kd, n = 1
# TTN = settings: read-out: apparent Kd; compound concentrations: 100 nM and 1000 nM (sheet 'Samples'), CATDS: 0.640536562241112; n = 1
# FECH = settings: read-out: apparent Kd, n = 1
# VDAC3 = settings: read-out: apparent Kd; compound concentrations: 100 nM and 1000 nM (sheet 'Samples'), CATDS: 0.46722570663248902; n = 1
# T10 = test system: T1, T10; settings: read-out: apparent Kd; compound concentrations:100 nM and 1000 nM (sheet 'Samples'); n = 1
# T1 construct: gene NAT10
# EPHB6 = settings: read-out: apparent Kd; compound concentrations:100 nM and 1000 nM (sheet 'Samples'); n = 1
# NQO2 = settings: read-out: apparent Kd; compound concentrations:100 nM and 1000 nM (sheet 'Samples'); n = 1
# EIF2AK1 = settings: read-out: apparent Kd; compound concentrations:100 nM and 1000 nM (sheet 'Samples'); n = 1
# MAPK11 = settings: read-out: apparent Kd; compound concentrations:100 nM and 1000 nM (sheet 'Samples'); n = 1
# MAPK14 = settings: read-out: apparent Kd; compound concentrations:100 nM and 1000 nM (sheet 'Samples'); n = 1
# MAPK8 = settings: read-out: apparent Kd; compound concentrations:100 nM and 1000 nM (sheet 'Samples'); n = 1
# MAPK9 = settings: read-out: apparent Kd; compound concentrations:100 nM and 1000 nM (sheet 'Samples'); n = 1
# PIP4K2C = settings: read-out: apparent Kd; compound concentrations:100 nM and 1000 nM (sheet 'Samples'); n = 1
# SIK2 = settings: read-out: apparent Kd; compound concentrations:100 nM and 1000 nM (sheet 'Samples'); n = 1
# SIK3 = settings: read-out: apparent Kd; compound concentrations:100 nM and 1000 nM (sheet 'Samples'); n = 1
# TAOK2 = settings: read-out: apparent Kd; compound concentrations:100 nM and 1000 nM (sheet 'Samples'); n = 1
# NTRK1 = settings: read-out: apparent Kd; compound concentrations:100 nM and 1000 nM (sheet 'Samples'); n = 1
# PDXK = settings: read-out: apparent Kd; compound concentrations:100 nM and 1000 nM (sheet 'Samples'); n = 1
# MAP2K5 = settings: read-out: apparent Kd; compound concentrations:100 nM and 1000 nM (sheet 'Samples'); n = 1
# YES1 = settings: read-out: apparent Kd; compound concentrations:100 nM and 1000 nM (sheet 'Samples'); n = 1
# IARS = settings: read-out: apparent Kd; compound concentrations:100 nM and 1000 nM (sheet 'Samples'); n = 1
# NQO1 = settings: read-out: apparent Kd, n = 1
# PLK1 = settings: read-out: apparent Kd, n = 1
# EPHA5 = settings: read-out: apparent Kd; compound concentrations: 100 nM and 1000 nM (sheet 'Samples'), CATDS: 0.352465913660859; n = 1
# MAP3K12 = settings: read-out: apparent Kd; compound concentrations: 100 nM and 1000 nM (sheet 'Samples'), CATDS: 0.23080963599757501; n = 1
# JAK2 = settings: read-out: apparent Kd; compound concentrations:100 nM and 1000 nM (sheet 'Samples'); n = 1
# PRKACG = settings: read-out: apparent Kd; compound concentrations:100 nM and 1000 nM (sheet 'Samples'); n = 1
# PGK1 = settings: read-out: apparent Kd; compound concentrations:100 nM and 1000 nM (sheet 'Samples'); n = 1
# [1] = compound concentrations: 100 nM and 1000 nM (sheet 'Samples'), CATDS: 1
# [2] = compound concentrations:100 nM and 1000 nM (sheet 'Samples')
smiles,measurement,setting,value
COc1cc2ncnc(Nc3ccc(F)c(Cl)c3)c2cc1O[C@H]1CC[C@H](N)CC1 [BIBW3133BS],potency estimated from few doses,"EGFR; compound concentrations: 100 nM and 1000 nM (sheet 'Samples'), CATDS: 0.31081219561231099",48.6 nM
same,potency estimated from few doses,EPHA1,670 nM
same,potency estimated from few doses,EPHB4,508 nM
same,potency estimated from few doses,"GAK; compound concentrations: 100 nM and 1000 nM (sheet 'Samples'), CATDS: 7.6130935509039099E-2",922 nM
same,potency estimated from few doses,"MAPKAPK2; compound concentrations: 100 nM and 1000 nM (sheet 'Samples'), CATDS: 6.9663188807488702E-2",1270 nM
same,potency estimated from few doses,PIK3CA,273 nM
same,potency estimated from few doses,"PIK3CD; compound concentrations: 100 nM and 1000 nM (sheet 'Samples'), CATDS: 0.31843258690153697",46.8 nM
same,potency estimated from few doses,PIK3CG; CATDS: 8.4802846120227496E-2,660 nM
same,potency estimated from few doses,"RIPK2; compound concentrations: 100 nM and 1000 nM (sheet 'Samples'), CATDS: 8.6500761240037902E-2",624 nM
same,potency estimated from few doses,RIPK3,691 nM
COc1ccc2ncnc(Nc3ccc(OCc4ccccc4)cc3)c2c1.Cl [GI261520A],potency estimated from few doses,"EGFR; compound concentrations: 100 nM and 1000 nM (sheet 'Samples'), CATDS: 0.82087147453604603",67.2 nM
same,potency estimated from few doses,PIK3CG; CATDS: 0.25285428644367502,1240 nM
same,potency estimated from few doses,"RIPK2; compound concentrations: 100 nM and 1000 nM (sheet 'Samples'), CATDS: 0.26130568040748398",1100 nM
Cl.Nc1c(C(=O)c2ccc(CCCN3CCOCC3)cc2)cnn1-c1ccc(F)cc1 [RO1153427-001],potency estimated from few doses,ERBB3; [1],1820 nM
c1ccc(COc2ccc(Nc3ncnc4ccc(-c5ccco5)cc34)cc2)cc1 [GW284372X],potency estimated from few doses,"EGFR; compound concentrations: 100 nM and 1000 nM (sheet 'Samples'), CATDS: 0.410036232309059",781 nM
same,potency estimated from few doses,TTN,304 nM
Cc1nnc(-c2cccc(-c3ccc(C(=O)NCC4CC4)cc3)c2)o1 [GW734508X],potency estimated from few doses,"FECH; compound concentrations: 100 nM and 1000 nM (sheet 'Samples'), CATDS: 0.53771916993111701",1500 nM
same,potency estimated from few doses,VDAC3,1990 nM
C[C@@H]1CC[C@@H](C(=O)Nc2ccccc2)CN1c1cc(-c2ccc3c(N)n[nH]c3c2)nc(N)n1 [GSK2286062A],potency estimated from few doses,ERBB3; [2],1760 nM
same,potency estimated from few doses,T10,1120 nM
Cl.c1ccc(Cn2ccc3cc(Nc4ncnc5ccccc45)ccc32)cc1 [GW275568A],potency estimated from few doses,EGFR; [1],82.9 nM
Cc1cc(-c2ccccn2)cc(C)c1/C=C/c1cncc(-c2nn[nH]n2)c1.Cl [GW459057A],potency estimated from few doses,EPHB6,162 nM
same,potency estimated from few doses,NQO2,1420 nM
Cn1c(=O)c(-c2ccccc2Cl)cc2cnc(NC3CCOCC3)nc21 [RO3303470-000],potency estimated from few doses,EIF2AK1,1090 nM
same,potency estimated from few doses,GAK; [2],695 nM
same,potency estimated from few doses,MAPK11,20.2 nM
same,potency estimated from few doses,MAPK14,24 nM
same,potency estimated from few doses,MAPK8,318 nM
same,potency estimated from few doses,MAPK9,202 nM
same,potency estimated from few doses,MAPKAPK2; [2],12.5 nM
same,potency estimated from few doses,PIP4K2C,1140 nM
same,potency estimated from few doses,RIPK2; [2],503 nM
same,potency estimated from few doses,SIK2,1330 nM
same,potency estimated from few doses,SIK3,604 nM
same,potency estimated from few doses,TAOK2,1880 nM
Cl.c1ccc(Cc2nc3ccc(Nc4ncnc5ccccc45)cc3[nH]2)cc1 [GR269666A_KCGS],potency estimated from few doses,EGFR; [2],76 nM
same,potency estimated from few doses,NTRK1,1110 nM
same,potency estimated from few doses,PDXK,1550 nM
CC(=O)Nc1cccc(C#Cc2cncnc2Nc2ccc(OCc3cccc(F)c3)c(Cl)c2)n1 [GW794726X],potency estimated from few doses,"EGFR; compound concentrations: 100 nM and 1000 nM (sheet 'Samples'), CATDS: 0.81532426513796596",184 nM
same,potency estimated from few doses,PIK3CG; CATDS: 0.36055601865019399,1440 nM
COc1cc2ncnc(Nc3ccc4c(cnn4Cc4ccccc4)c3)c2cc1OC.Cl [GW282449A],potency estimated from few doses,EGFR; [2],1.29 nM
same,potency estimated from few doses,MAP2K5,1120 nM
same,potency estimated from few doses,RIPK2; [2],210 nM
same,potency estimated from few doses,YES1,1110 nM
COc1cc2ncn(-c3cc(OCc4ccc(S(C)(=O)=O)cc4)c(C(N)=O)s3)c2cc1OC [GW869979X],potency estimated from few doses,FECH; [2],2080 nM
same,potency estimated from few doses,IARS,2020 nM
same,potency estimated from few doses,NQO1; [2],2010 nM
same,potency estimated from few doses,PIK3CD; [2],120 nM
same,potency estimated from few doses,PLK1; [2],1110 nM
NC(=O)c1sc(-n2cnc3ccccc32)cc1OCc1ccccc1F [GSK1024306A],potency estimated from few doses,"FECH; compound concentrations: 100 nM and 1000 nM (sheet 'Samples'), CATDS: 0.40591450620250102",2130 nM
same,potency estimated from few doses,"PLK1; compound concentrations: 100 nM and 1000 nM (sheet 'Samples'), CATDS: 0.65086071220868402",781 nM
Cn1cc(C2=C(c3c[nH]c4ccccc34)C(=O)NC2=O)c2ccccc21 [RO0317884-000],potency estimated from few doses,EPHA5,1650 nM
same,potency estimated from few doses,"PIK3CD; compound concentrations: 100 nM and 1000 nM (sheet 'Samples'), CATDS: 0.85995893919281496",146 nM
COc1cc2ncnc(Nc3ccc(OCc4ccccc4Br)c(Cl)c3)c2cc1OC.Cl [GI261590A],potency estimated from few doses,EGFR; [1],2230 nM
Cl.Fc1ccccc1COc1ccc(Nc2ncnc3ccc(-c4nnc(C(F)(F)F)o4)cc23)cc1Cl [GW424170A],potency estimated from few doses,"EGFR; compound concentrations: 100 nM and 1000 nM (sheet 'Samples'), CATDS: 0.318491462582081",448 nM
same,potency estimated from few doses,MAP3K12,1290 nM
same,potency estimated from few doses,"PIK3CD; compound concentrations: 100 nM and 1000 nM (sheet 'Samples'), CATDS: 0.65461148719951301",104 nM
O=C(O)C(F)(F)F.O=S1CCN(Cc2ccc(-c3ccc4ncnc(Nc5ccc(OCc6cccc(F)c6)c(Cl)c5)c4c3)o2)CC1 [GW576609A],potency estimated from few doses,"EGFR; compound concentrations: 100 nM and 1000 nM (sheet 'Samples'), CATDS: 0.496271215913483",306 nM
same,potency estimated from few doses,JAK2,1050 nM
same,potency estimated from few doses,PRKACG,781 nM
CS(=O)(=O)CCNCc1nc(-c2ccc3ncnc(Nc4ccc(OCc5cccc(F)c5)c(Cl)c4)c3c2)cs1.Cl [GW583340C],potency estimated from few doses,"EGFR; compound concentrations: 100 nM and 1000 nM (sheet 'Samples'), CATDS: 0.528390210256103",96.3 nM
same,potency estimated from few doses,PGK1,119 nM
CC(=O)NCc1cccc(C#Cc2cncnc2Nc2ccc(OCc3cccc(F)c3)c(Cl)c2)c1 [GW807930X],potency estimated from few doses,"EGFR; compound concentrations: 100 nM and 1000 nM (sheet 'Samples'), CATDS: 0.88842612806031096",149 nM
same,potency estimated from few doses,"NQO1; compound concentrations: 100 nM and 1000 nM (sheet 'Samples'), CATDS: 0.34789699583550798",2230 nM
